Assay results taken from PubChem BioAssay (NCI).
This is part of a sample that, as a whole, favours compounds with a hit. Of some 79,000 tested, about 15% had one in any assay. A number with no mark means an inactive call. Active and inactive are the calls of the source. Cut-off read from the data, not from the text of the source: active = growth inhibition above about 70%; inactive = the rest.

How the values were obtained:
[1] = NCI Yeast Anticancer Drug Screen. Data for the rad50 strain (AID 155);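 note: 0% = growth of vehicle-only cultures of the same strain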; settings: S. cerevisiae rad50 strain growth inhibition; at 50.0 µM; hits give high values
Outline: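 Cells are treated with compound, grown, and their growth is then scored against vehicle-only cultures of the same repair-deficient yeast strain.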

[2] = NCI Yeast Anticancer Drug Screen. Data for the mec2-1 strain (AID 157); settings: S. cerevisiae mec2-1 strain, at 50.0 µM, hits give high values
Outline: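 Compounds were applied to mec2-1 yeast cells. Their growth was then compared with that of vehicle-treated cultures to give growth inhibition.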

[3] = NCI Yeast Anticancer Drug Screen. Data for the sgs1 mgt1 strain (AID 161);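 note: 0% = growth of cultures given vehicle only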; settings: S. cerevisiae sgs1 mgt1 strain, at 50.0 µM, hits give high values
Outline: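 Yeast cells carrying a defined DNA-repair defect were exposed to test compounds. Growth inhibition was measured relative to vehicle-treated controls.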

[4] = NCI Yeast Anticancer Drug Screen. Data for the cln2 rad14 strain (AID 165);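 note: 0% = growth equal to vehicle treated cultures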; settings: S. cerevisiae cln2 rad14 strain, at 50.0 µM, hits give high values
Outline: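 Strain: cln2 rad14 yeast, altered in cell cycle control and DNA damage repair. Read-out: growth inhibition vs vehicle.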

[5] = NCI Yeast Anticancer Drug Screen. Data for the bub3 strain (AID 167); settings: S. cerevisiae bub3 mutant strain, at 50.0 µM, hits give high values
Outline: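 Part of a panel of yeast mutants defective in DNA damage repair or cell cycle regulation. Each strain is grown with compound, and inhibition is calculated relative to solvent-treated cultures.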

[6] = NCI Yeast Anticancer Drug Screen. Data for the mlh1 rad18 strain (AID 175); settings: S. cerevisiae mlh1 rad18 strain growth inhibition; at 50.0 µM; hits give high values
Outline: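 A repair-deficient yeast strain is exposed to test compound, and growth is scored relative to vehicle-treated controls.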

SMILES	growth inhibition [1]	growth inhibition [2]	growth inhibition [3]	growth inhibition [4]	growth inhibition [5]	growth inhibition [6]
CC(C)(C)/C(=N\[N+](C)(C)C)c1ccccc1	7.85%	6.4%	0.4%	-1.3%	6.8%	10.6%
CCNC(=S)NC1CCCCC1	-8.35%	5.15%	3.65%	-4.05%	-13.1%	12.3%
CC(C)CN(CC(C)C)/N=C/c1cc([N+](=O)[O-])ccc1O	-11.7%	9%	-4.9%	-3.65%	-12.9%	-14.8%
O=[N+]([O-])c1ccc(NC(CO)C(O)C(O)C(O)CO)c([N+](=O)[O-])c1 (configuration not stated)	12.3%	-4.85%	-0.85%	-6.45%	3.2%	-7.4%
O=C1c2scnc2-c2nccc3c2c1nc1ccccc13	60.3%	75.5% (active)	66.8%	53.2%	80.9% (active)	74.9% (active)
O=C(C[n+]1cccc(Cl)c1)c1ccccc1	-3.55%	7.9%	7.9%	-9.7%	-4.85%	-0.5%
CCOC(=O)C(C(C)=O)C(c1ccc(OCc2ccccc2)c(C)c1)C(C(C)=O)C(=O)OCC (configuration not stated)	14.7%	3.9%	25.9%	27.1%	8.55%	19.9%
O=S(=O)(c1ccccc1)c1ccccn1	-13.1%	-13.2%	-19.9%	6.2%	3.7%	-22.1%
O=C(OCC(OC(=O)c1ccccc1)C(OC(=O)c1ccccc1)C(O)C(O)CO)c1ccccc1 (configuration not stated) (tested in a mixture with another compound)	-6.8%	-4.1%	9.55%	-17.9%	-12.2%	28.6%
O=C(Cl)Cc1ccccc1[N+](=O)[O-]	14.5%	14.6%	12.4%	6.55%	-20.4%	12.9%
CN(C)S(=O)(=O)c1cccc2ccccc12	3.35%	7.85%	-7.35%	-6.9%	2.45%	-8.65%
O=C(O)C1C(C2c3ccc(O)cc3Oc3cc(O)ccc32)C2(Cl)C(Cl)=C(Cl)C1(Cl)C2(Cl)Cl (configuration not stated)	95.3% (active)	94.4% (active)	96.8% (active)	69.2%	81.6% (active)	95.3% (active)
c1cc2cc(c1)CNCCNCCNCc1cccc(c1)CNCCNCCNC2	-22.4%	-17.4%	-30.6%	16.9%	6%	-2.9%
COc1cc2[nH]c(-c3ccccc3)cc(=O)c2c(OC)c1OC	-11.3%	-3.65%	-8%	0.25%	8.85%	3.35%
Cn1c(=O)c2[nH]c(NCc3ccccc3)nc2n(C)c1=O	27.4%	-3.9%	0.7%	-35.2%	0.4%	-0.2%
CC(C)(C)C(=O)C1C(=O)c2ccccc2C1=O	50.6%	21.8%	54%	-35.5%	5.95%	31.9%
O=C(Nc1ccccc1C(=O)NCc1ccccc1)/C(=C/c1ccccc1)NC(=O)c1ccccc1	7.25%	6.9%	-0.95%	4.05%	6.8%	-34.7%
Cc1ccc(S(=O)(=O)NC(Cc2ccccc2)C(=O)NCc2cccnc2)cc1 (configuration not stated)	23.6%	-8.4%	5.2%	4.45%	-4.1%	4.65%
CCc1[nH]c(=O)c2oc3cc4ccccc4cc3c2c1C(=O)O	-43.9%	-35.5%	-55.6%	-29.4%	-17.8%	-70.3%

SMILES	growth inhibition [1]	growth inhibition [2]	growth inhibition [3]	growth inhibition [4]	growth inhibition [5]	growth inhibition [6]
COc1ccc(-n2nnnc2C2(Nc3ccccc3)CCN(Cc3ccccc3)CC2)cc1	-22.4%	-8.4%	-1.4%	2.65%	-2.15%	10.4%
CC(=O)OC1C(C)OC(n2cnc3c(=O)[nH]cnc32)C(OC(C)=O)C1OC(C)=O (configuration not stated)	37.1%	9.25%	16.4%	-7.3%	6.25%	27.8%
CC(C)(C)OC(=O)C1=C2C=C(O)C=CC2(C)N(Cc2ccccc2)C1=N (configuration not stated)	-23.9%	-55.5%	-36%	-36.2%	-24.6%	-50.2%
COc1ccc(/C=C2/N=C(c3ccccc3)OC2=O)cc1	-2.75%	-8.35%	-0.3%	-28.9%	-1.75%	-6.8%
C[N+](C)(C)c1cc[c]([Sn]([c]2ccc([N+](C)(C)C)cc2)([c]2ccc([N+](C)(C)C)cc2)[c]2ccc([N+](C)(C)C)cc2)cc1	16.4%	-5.75%	20.2%	6.65%	-0.15%	11.3%
Cc1ccccc1C(c1ccccc1C)C(CC(=O)O)CC(=O)O	11.7%	14.2%	10.6%	-102%	5.05%	-2.6%
[Cl][Tb]([Cl])[Cl]	16.4%	8%	31.8%	40.1%	37.2%	29%
Clc1ccccc1C1N2CCCCC2[C@@H]2c3[nH]c4ccccc4c3CCN12 (some centres not stated)	-14.8%	-1.35%	9.25%	9.25%	12.6%	2.4%
O=C1CC(c2ccc(Cl)cc2)C(=O)O1 (configuration not stated)	-10.5%	12%	1.6%	3.2%	-23.4%	-15.1%
COC(=O)c1s/c(=N\C(=S)N(C)C)n(-c2ccccc2)c1C(=O)OC	5.3%	20.2%	-0.1%	15.2%	-8.85%	11.2%
Oc1cccc(CCc2ccccn2)c1	-2.45%	0.85%	-11.3%	-24.3%	-3.85%	-4.05%
c1cn2cnnc2n2cnnc12	-2.7%	-13%	-15.6%	-32%	-0.8%	-9.8%
O=C(Nc1ccc(Cl)c(Cl)c1)Oc1ccc(Cl)cc1C(=O)Nc1ccccc1	-13.8%	-2.6%	29.1%	-7.4%	28.1%	37.6%
N#C/C(=C\NC(=S)NCc1ccccc1)c1nc2ccccc2s1	54.1%	32.4%	53.5%	43.3%	30.5%	61.5%
Cn1c2ccccc2c2c3c(ccc21)C(=O)c1ccccc1C3=O	6.85%	-3.9%	7.15%	-62.6%	8.2%	-2.5%
CC1=CC(C)=C(C#N)C2=S=C(c3ccccc3)C(=O)N12	6%	14.8%	22.5%	29.1%	19.9%	22.1%
O=P1(O)c2ccccc2CCc2ccccc21	10.1%	-14.6%	3.7%	29.8%	-11%	3.4%
O=C(Cc1ccccc1)NN(Cc1ccccc1)Cc1ccccc1	-14.8%	-0.85%	-2.95%	-10.8%	23.9%	0.5%
